Values joined by “and” are separate entries in the source; they are usually repeats but may differ in a detail not shown here. Equal values may be shown once. A structure can be active in one record and inactive in another. Active and inactive are the calls of the source. The calls were made as follows: active = hit-call score of the fitted dose curve at least 0.9, where 1 is the maximum; inactive = score below 0.9.
Tests used:
[1] = read-out: Intercellular Adhesion Molecule 1 (ICAM1), ICAM1 (gene 3383); assay: BSK_BF4T_ICAM1: BioMAP Diversity Plus: BF4T Assay for Intercellular Adhesion Molecule 1 (ICAM1) Biomarker Activity (AID 2284260); details: primary human bronchial epithelial cells with fibroblasts
In short: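 ICAM-1 levels measured by ELISA after 24 h chemical treatment of bronchial epithelial cell/dermal fibroblast co-cultures, read against DMSO baseline. Overt cytotoxicity checked in parallel cultures by sulforhodamine B staining.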

[2] = read-out: Interleukin-8 (IL8), CXCL8 (gene 3576); assay: BSK_MyoF_IL8: BioMAP Diversity Plus: MyoF Assay for Interleukin-8 (IL8) Biomarker Activity (AID 2284261); details: primary human lung fibroblasts
In short: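 ELISA read-out of IL-8 from primary human lung fibroblasts, 24 h post-dose; positive-direction curve fitting relative to DMSO vehicle baseline.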

CD90, THY1 (gene 7070) = assay: BSK_BF4T_CD90: BioMAP Diversity Plus: BF4T Assay for CD90 Biomarker Activity (AID 2284262); details: primary human bronchial epithelial cells with fibroblasts
In short: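 CD90 levels by ELISA after 24 h treatment of human bronchial epithelial cell/dermal fibroblast cultures, analysed versus DMSO. Overt cytotoxicity checked in parallel cultures by sulforhodamine B staining.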

[3] = read-out: Interleukin-8 (IL8), CXCL8 (gene 3576); assay: BSK_BF4T_IL8: BioMAP Diversity Plus: BF4T Assay for Interleukin-8 (IL8) Biomarker Activity (AID 2284263); details: primary human bronchial epithelial cells with fibroblasts
In short: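 Human bronchial epithelial cells with dermal fibroblasts co-culture; IL-8 measured by ELISA 24 hours after dosing, fitted vs DMSO. Cytotoxicity tracked in parallel cultures by SRB total-protein staining.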

[4] = read-out: Interleukin-1 alpha (IL1a), IL1A (gene 3552); assay: BSK_BF4T_IL1a: BioMAP Diversity Plus: BF4T Assay for Interleukin-1 alpha (IL1a) Biomarker Activity (AID 2284264); details: primary human bronchial epithelial cells with fibroblasts
In short: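 ELISA read-out of IL-1α from bronchial epithelial cell/dermal fibroblast co-cultures 24 h after compound addition. Increases scored against DMSO negative control. Cytotoxicity monitored by sulforhodamine B staining of parallel cultures.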

Decorin, DCN (gene 1634) = assay: BSK_MyoF_Decorin: BioMAP Diversity Plus: MyoF Assay for Decorin Biomarker Activity (AID 2284265); details: primary human lung fibroblasts
In short: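 Human lung fibroblasts in the MyoF system were exposed to compound for 24 h, after which decorin was quantified by ELISA. Activity was fitted in the positive direction relative to DMSO negative control.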

KRT18 (gene 3875) [5] = assay: BSK_BF4T_Keratin818: BioMAP Diversity Plus: BF4T Assay for Keratin 818 Biomarker Activity (AID 2284266); details: primary human bronchial epithelial cells with fibroblasts
In short: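 Keratin 8/18 levels quantified by ELISA after 24 h chemical treatment of bronchial epithelial cell/dermal fibroblast co-cultures, fitted in positive direction relative to DMSO. Parallel SRB staining tracks overt cytotoxicity.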

[6] = BSK_MyoF_SRB: Viability Assessment in the BioMAP Diversity Plus: MyoF Assay (AID 2284267); details: primary human lung fibroblasts;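 also: total protein by SRB absorbance in parallel cultures as cytotoxicity measure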
In short: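 Lung fibroblast cultures, 24 h post-dose; fix 10% TCA, stain 0.1% SRB, read 560 nm. Signal = total protein as cytotoxicity measure; fitted relative to DMSO negative control.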

[7] = read-out: Matrix Metallopeptidase 1 (MMP1), MMP1 (gene 4312); assay: BSK_MyoF_MMP1: BioMAP Diversity Plus: MyoF Assay for Matrix Metallopeptidase 1 (MMP1) Biomarker Activity (AID 2284268); details: primary human lung fibroblasts
In short: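 ELISA readout of MMP1 in primary human lung fibroblast cultures, 24 h post-dosing. Gain of signal versus DMSO vehicle control defines activity. Parallel SRB staining (0.1% after 10% TCA fixation, 560 nm) flags overt cytotoxicity.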

[8] = read-out: Matrix Metallopeptidase 1 (MMP1), MMP1 (gene 4312); assay: BSK_BF4T_MMP1: BioMAP Diversity Plus: BF4T Assay for Matrix Metallopeptidase 1 (MMP1) Biomarker Activity (AID 2284270); details: primary human bronchial epithelial cells with fibroblasts
In short: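 MMP-1 quantified by ELISA in primary human bronchial epithelial/dermal fibroblast co-cultures, 24 hours post-dosing, with DMSO as baseline; parallel sulforhodamine B staining (560 nm) tracks overt cytotoxicity.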

[9] = read-out: Matrix Metallopeptidase 3 (MMP3), MMP3 (gene 4314); assay: BSK_BF4T_MMP3: BioMAP Diversity Plus: BF4T Assay for Matrix Metallopeptidase 3 (MMP3) Biomarker Activity (AID 2284271); details: primary human bronchial epithelial cells with fibroblasts
In short: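 MMP-3 level read by ELISA after 24 h chemical exposure of bronchial epithelial cell/dermal fibroblast co-cultures, fitted upward relative to DMSO. Parallel cultures stained with 0.1% SRB after TCA fixation gauge overt cytotoxicity.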

[10] = read-out: Tissue plasminogen activator (tPA), PLAT (gene 5327); assay: BSK_BF4T_tPA: BioMAP Diversity Plus: BF4T Assay for Tissue plasminogen activator (tPA) Biomarker Activity (AID 2284272); details: primary human bronchial epithelial cells with fibroblasts
In short: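 tPA level quantified by ELISA at 24 h post-treatment in bronchial epithelial/dermal fibroblast co-cultures, gain of signal scored against DMSO baseline. Parallel cultures stained with 0.1% SRB (560 nm) to flag overt cytotoxicity.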

[11] = read-out: Plasminogen Activator Inhibitor-1 (PAI1), SERPINE1 (gene 5054); assay: BSK_BF4T_PAI1: BioMAP Diversity Plus: BF4T Assay for Plasminogen Activator Inhibitor-1 (PAI1) Biomarker Activity (AID 2284273); details: primary human bronchial epithelial cells with fibroblasts
In short: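 PAI-1 levels quantified by ELISA 24 h post-dosing in bronchial epithelial cell plus dermal fibroblast cultures. Signal gain referenced to DMSO baseline. Sulforhodamine B total-protein staining of parallel wells checked cytotoxicity.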

[12] = BSK_BF4T_SRB: Viability Assessment in the BioMAP Diversity Plus: BF4T Assay (AID 2284274); details: primary human bronchial epithelial cells with fibroblasts
In short: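 Cytotoxicity measured as total protein: cells fixed with 10% TCA, stained with 0.1% SRB, read at 560 nm. Bronchial epithelial/dermal fibroblast co-culture, 24 h after dosing, with positive-direction fitting relative to DMSO.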

[13] = read-out: urokinase Plasminogen Activator (uPA), PLAU (gene 5328); assay: BSK_BF4T_uPA: BioMAP Diversity Plus: BF4T Assay for urokinase Plasminogen Activator (uPA) Biomarker Activity (AID 2284275); details: primary human bronchial epithelial cells with fibroblasts
In short: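 uPA levels measured by ELISA at 24 hours in BF4T cultures (bronchial epithelial cells plus dermal fibroblasts) and compared with DMSO; cytotoxicity tracked in parallel cultures by sulforhodamine B staining.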

[14] = read-out: Matrix Metallopeptidase 9 (MMP9), MMP9 (gene 4318); assay: BSK_BF4T_MMP9: BioMAP Diversity Plus: BF4T Assay for Matrix Metallopeptidase 9 (MMP9) Biomarker Activity (AID 2284276); details: primary human bronchial epithelial cells with fibroblasts
In short: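 MMP-9 levels were measured by ELISA after 24 h exposure of bronchial epithelial cell/dermal fibroblast co-cultures, with DMSO as baseline. Parallel cultures were stained with 0.1% SRB after TCA fixation, read at 560 nm, to flag overt cytotoxicity.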

[15] = read-out: Interferon-inducible T-cell alpha chemoattractant (ITAC), CXCL11 (gene 6373); assay: BSK_BE3C_ITAC: BioMAP Diversity Plus: BE3C Assay for Interferon-inducible T-cell alpha chemoattractant (ITAC) Biomarker Activity (AID 2284279); details: primary human bronchial epithelial cells
In short: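 The assay measures I-TAC levels by ELISA in human primary bronchial epithelial cell cultures 24 hours after chemical treatment. Values reflect signal increase over the DMSO baseline.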

[16] = read-out: Interleukin-8 (IL8), CXCL8 (gene 3576); assay: BSK_BE3C_IL8: BioMAP Diversity Plus: BE3C Assay for Interleukin-8 (IL8) Biomarker Activity (AID 2284280); details: primary human bronchial epithelial cells
In short: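 Dose human bronchial epithelial cells with chemical; incubate 24 h; quantify IL-8 by ELISA; fit response upward versus DMSO controls.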

[17] = read-out: Epidermal growth factor receptor (EGFR), EGFR (gene 1956); assay: BSK_BE3C_EGFR: BioMAP Diversity Plus: BE3C Assay for Epidermal growth factor receptor (EGFR) Biomarker Activity (AID 2284281); details: primary human bronchial epithelial cells
In short: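 ELISA read-out of EGFR levels on human bronchial epithelial primary cells collected 24 h post-dosing. DMSO served as negative control and baseline for gain-of-signal fitting.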

KRT18 (gene 3875) [18] = assay: BSK_BE3C_Keratin818: BioMAP Diversity Plus: BE3C Assay for Keratin 818 Biomarker Activity (AID 2284282); details: primary human bronchial epithelial cells
In short: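 ELISA read-out of Keratin 8/18 in BE3C human bronchial epithelial cultures, 24 h post-dosing; positive-direction fit vs DMSO baseline.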

Measured: AC50

O=S(=O)(O)C(F)(F)C(F)(F)C(F)(F)C(F)(F)C(F)(F)C(F)(F)C(F)(F)C(F)(F)C(F)(F)C(F)(F)F
active: [3] 2.65 µM and 6.99 µM | [10] 2.39 µM | [15] 21.8 µM | KRT18 (gene 3875) [18] 21 µM and 18 µM
inactive: [1] | [2] | CD90, THY1 (gene 7070) | [4] | Decorin, DCN (gene 1634) | KRT18 (gene 3875) [5] | [6] | [7] | [8] | [9] | [10] | [11] | [12] | [13] | [14] | [15] | [16] | [17]

C=CC(=O)OCCC(F)(F)C(F)(F)C(F)(F)C(F)(F)C(F)(F)C(F)(F)C(F)(F)C(F)(F)F
inactive: all assays above

O=C(CC(=O)C(F)(F)C(F)(F)C(F)(F)F)c1cccs1
active: [1] 20 µM and 18.8 µM | CD90, THY1 (gene 7070) 9.69 µM | [3] 52.8 µM and 55.1 µM | [4] 43 µM and 45 µM | KRT18 (gene 3875) [5] 23.1 µM and 28 µM | [8] 19.3 µM and 17 µM | [9] 37.6 µM and 25.2 µM | [10] 30 µM | [11] 16.9 µM and 15.5 µM | [12] 23.9 µM and 26.7 µM | [13] 46.4 µM and 35.8 µM | [14] 28.8 µM and 22.4 µM | [15] 24.7 µM and 24.1 µM | [16] 48.2 µM and 55.2 µM | [17] 30 µM and 20.5 µM | KRT18 (gene 3875) [18] 10.8 µM and 14.7 µM
inactive: [2] | CD90, THY1 (gene 7070) | Decorin, DCN (gene 1634) | [6] | [7]

O=C(O)CCC(F)(F)C(F)(F)C(F)(F)C(F)(F)C(F)(F)C(F)(F)F
inactive: all assays above

From PubChem BioAssay (EPA / NIEHS)
